Results filed as inconclusive are left out. Calls of active or inactive are those of the source. Unless noted, calls follow the shape of the dose curve; as a rule, active = well fitted curve in the direction sought with a large enough effect in the repeat runs; inconclusive = weak or mixed curves; inactive = no such curve, though single readings can be large; an effect the other way counts as inactive or inconclusive.
Legend:
[1] = qHTS RealTime-Glo MT Cell Viability Assay in HEK293 cells - 0 hour (AID 1224880); also: nearly all actives have a fitted effect of over 45% in size; also: potency is read from the fitted curve at half-maximal effect; as to activity change, negative = cytotoxicity: top concentration of the series differs between compounds
Method in brief: (§1)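 Tox21 screen in HEK293 using RealTime-Glo MT chemistry, with cells and reagent co-dispensed. Luminescence proportional to viable cell number was captured at intervals during 40 h compound exposure at 37 C.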

[2] = A CellTox Green Cytotoxicity Assay to monitor cytotoxicity in HEK293 cells - 32 hour (AID 1224881); also: nearly all actives have a fitted effect of over 40% in size; also: potency is read from the fitted curve at half-maximal effect
Method in brief: (§2)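 Seeding of HEK293 cells together with cytotoxicity dye preceded a 5 h incubation at 37 C/5% CO2. Test compounds in DMSO were then added and fluorescence monitored across 40 h.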

[3] = A CellTox Green Cytotoxicity Assay to monitor cytotoxicity in HepG2 cells - 0 hour (AID 1224882); also: nearly all actives have a fitted effect of over 35% in size; also: potency is read from the fitted curve at half-maximal effect
Method in brief: (§3)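 Nonlytic assay: viable cells exclude the dye, so fluorescence scales with cell death. HepG2 at 600 cells/well, compounds added after 5 h, signal read across 40 h.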

[4] = A CellTox Green Cytotoxicity Assay to monitor cytotoxicity in HepG2 cells - 32 hour (AID 1224883); also: nearly all actives have a fitted effect of over 50% in size; also: potency is read from the fitted curve at half-maximal effect
Method in brief: as §3

[5] = A CellTox Green Cytotoxicity Assay to monitor cytotoxicity in HEK293 cells - 8 hour (AID 1224884); also: nearly all actives have a fitted effect of over 35% in size; also: potency is read from the fitted curve at half-maximal effect
Method in brief: as §2

[6] = qHTS RealTime-Glo MT Cell Viability Assay in HepG2 cells - 16 hour (AID 1224885); also: nearly all actives have a fitted effect of over 50% in size
Method in brief: (§4)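 HepG2 suspension premixed with RealTime-Glo reagents is plated at 600 cells per well and left 5 h at 37 C/5% CO2. Compounds in DMSO then go in, and bioluminescence reflecting viable cell number is recorded over 40 h.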

[7] = qHTS RealTime-Glo MT Cell Viability Assay in HEK293 cells - 24 hour (AID 1224886); also: top concentration of the series differs between compounds; nearly all actives have a fitted effect of over 50% in size
Method in brief: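 Reads taken at 0, 8, 16, 24, 32 and 40 h from the same wells. HEK293 cells (600/well) carried RealTime-Glo reagents from seeding, with compound added after a 5 h settle at 37 C.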

[8] = qHTS RealTime-Glo MT Cell Viability Assay in HEK293 cells - 8 hour (AID 1224887); also: top concentration of the series differs between compounds; nearly all actives have a fitted effect of over 50% in size
Method in brief: as §1

[9] = A CellTox Green Cytotoxicity Assay to monitor cytotoxicity in HEK293 cells - 16 hour (AID 1224888); also: nearly all actives have a fitted effect of over 35% in size; also: potency is read from the fitted curve at half-maximal effect
Method in brief: as §2

[10] = qHTS RealTime-Glo MT Cell Viability Assay in HepG2 cells - 0 hour (AID 1224889); also: nearly all actives have a fitted effect of over 50% in size; also: potency is read from the fitted curve at half-maximal effect
Method in brief: as §4

[11] = A CellTox Green Cytotoxicity Assay to monitor cytotoxicity in HepG2 cells - 8 hour (AID 1224890); also: nearly all actives have a fitted effect of over 45% in size; also: potency is read from the fitted curve at half-maximal effect
Method in brief: as §3

[12] = qHTS assay to identify small molecule antagonists of the estrogen receptor alpha (ER-alpha) signaling pathway using the BG1 cell line in the presence of 0.1 nM 17-beta-estradiol - cell viability counter screen (AID 1259241); also: nearly all actives have a fitted effect of over 40% in size
Method in brief: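 Measures cytotoxicity alongside the ER-alpha antagonist readout: VM7Luc4E2 cells, charcoal-stripped serum, 0.1 nM 17beta-estradiol final, 22 hr compound incubation at 37C, CellTiter-Fluor fluorescence.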

[13] = qHTS assay to identify small molecule antagonists of the androgen receptor (AR) signaling pathway using the MDA cell line in the presence of 0.5 nM R1881 - cell viability counter screen (AID 1259242); also: nearly all actives have a fitted effect of over 45% in size
Method in brief: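 R1881 at 0.5 nM final stimulated MDA-kb2 cells during 16 hr compound treatment at 37C. Cytotoxicity read: CellTiter-Fluor fluorescence after 30 min.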

[14] = target: Estrogen receptor (Homo sapiens) (UniProt P03372); assay: qHTS assay to identify small molecule antagonists of the estrogen receptor alpha (ER-alpha) signaling pathway using the BG1 cell line in the presence of 0.1 nM 17-beta-estradiol (AID 1259244); also: nearly all actives have a fitted effect of over 50% in size
Estrogen receptor (Homo sapiens), sequence (P03372 whole entry, looked up): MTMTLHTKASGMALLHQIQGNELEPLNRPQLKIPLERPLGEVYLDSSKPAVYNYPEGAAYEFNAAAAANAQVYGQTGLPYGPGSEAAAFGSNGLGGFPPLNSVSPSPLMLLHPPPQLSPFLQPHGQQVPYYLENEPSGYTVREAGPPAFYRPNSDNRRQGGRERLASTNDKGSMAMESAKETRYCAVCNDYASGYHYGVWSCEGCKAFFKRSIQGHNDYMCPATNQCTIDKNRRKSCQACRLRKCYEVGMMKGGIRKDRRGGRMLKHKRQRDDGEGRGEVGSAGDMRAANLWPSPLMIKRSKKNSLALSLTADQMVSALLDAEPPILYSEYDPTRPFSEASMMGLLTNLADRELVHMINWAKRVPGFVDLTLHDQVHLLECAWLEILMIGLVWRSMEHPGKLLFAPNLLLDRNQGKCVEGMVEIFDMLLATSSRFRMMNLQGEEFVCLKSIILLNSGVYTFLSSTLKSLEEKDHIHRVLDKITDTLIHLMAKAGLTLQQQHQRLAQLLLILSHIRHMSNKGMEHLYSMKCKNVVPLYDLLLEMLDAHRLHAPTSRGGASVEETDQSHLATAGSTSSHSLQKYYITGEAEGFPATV
Method in brief: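 VM7Luc4E2; 4xERE-luciferase; 0.1 nM E2 final; 22 h co-incubation, 37C; ONE-Glo luminescence after 30 min at room temperature.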

[15] = qHTS assay to identify small molecule HDAC inhibitors (AID 1259364); also: potency is read from the fitted curve at half-maximal effect;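 also: wild-type HCT-116 cells with endogenous class I/II HDAC activity; nearly all actives have a fitted effect of over 45% in size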; as to activity change, negative = inhibition: top concentration of the series differs between compounds
Method in brief: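 Relative class I and II HDAC activity is taken from the luminogenic signal in HCT-116 cells, with compound exposure 2 hr and reagent development 30 min at room temperature.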

[16] = qHTS assay to identify small molecule HDAC inhibitors - cell viability counter screen (AID 1259365)
Method in brief: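 Following a 2hr exposure of overnight-plated wild-type HCT-116 cells to DMSO-delivered compounds, CellTiter-Glo was added and luminescence recorded after 30min at room temperature.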

[17] = qHTS assay to identify small molecule agonists of the sonic hedgehog signaling (Shh) pathway - cell viability counter screen (AID 1259366); also: nearly all actives have a fitted effect of over 50% in size
Method in brief: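 After a 4hr attachment at 37C, NIH/3T3 cells bearing an integrated Gli1-driven luciferase reporter were dosed with compounds. Treatment lasted 24hr, with the final hour including CellTiter-Fluor for a fluorescence viability measurement.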

[18] = qHTS assay to identify small molecule antagonists of the sonic hedgehog signaling (Shh) pathway - cell viability counter screen (AID 1259367); also: nearly all actives have a fitted effect of over 55% in size
Method in brief: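 NIH/3T3-derived Gli1-Luc reporter cells (2,000 per well) rested 4 hr at 37 C, then received DMSO compounds plus conditioned medium. After 23 hr of treatment, CellTiter-Fluor was added for 1 hr at 37C and fluorescence read.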

[19] = target: Androgen receptor (Homo sapiens) (UniProt P10275); assay: qHTS assay to identify small molecule antagonists of the androgen receptor (AR) signaling pathway using the MDA cell line in the presence of 0.5 nM R1881 (AID 1259243); also: nearly all actives have a fitted effect of over 50% in size
Androgen receptor (Homo sapiens), sequence (P10275 whole entry, looked up): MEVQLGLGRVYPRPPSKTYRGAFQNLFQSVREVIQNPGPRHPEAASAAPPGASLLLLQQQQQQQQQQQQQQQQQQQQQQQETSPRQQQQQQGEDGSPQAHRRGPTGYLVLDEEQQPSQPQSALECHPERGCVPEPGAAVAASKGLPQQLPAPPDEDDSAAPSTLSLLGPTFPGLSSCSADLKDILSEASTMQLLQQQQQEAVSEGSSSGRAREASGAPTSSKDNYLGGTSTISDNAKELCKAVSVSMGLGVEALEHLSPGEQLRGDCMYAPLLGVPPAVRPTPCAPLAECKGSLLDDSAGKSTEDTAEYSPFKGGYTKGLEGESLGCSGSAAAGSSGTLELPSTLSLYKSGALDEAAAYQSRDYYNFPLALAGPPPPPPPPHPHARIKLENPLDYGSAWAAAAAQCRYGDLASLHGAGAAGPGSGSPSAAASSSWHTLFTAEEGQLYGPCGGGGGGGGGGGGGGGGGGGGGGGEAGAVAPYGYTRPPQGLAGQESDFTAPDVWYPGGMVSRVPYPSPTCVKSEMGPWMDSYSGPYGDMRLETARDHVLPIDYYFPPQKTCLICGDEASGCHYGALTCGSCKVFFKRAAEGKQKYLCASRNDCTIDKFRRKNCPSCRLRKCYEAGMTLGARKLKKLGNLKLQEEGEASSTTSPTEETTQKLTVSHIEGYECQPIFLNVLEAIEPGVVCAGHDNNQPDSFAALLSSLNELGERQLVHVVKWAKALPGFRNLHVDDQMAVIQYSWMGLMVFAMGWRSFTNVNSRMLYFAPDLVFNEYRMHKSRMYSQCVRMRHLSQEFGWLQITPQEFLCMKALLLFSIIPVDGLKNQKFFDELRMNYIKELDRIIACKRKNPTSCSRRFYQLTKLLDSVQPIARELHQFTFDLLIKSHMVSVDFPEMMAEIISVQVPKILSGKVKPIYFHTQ
Method in brief: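 We exposed MDA-kb2 cells to compounds under 0.5 nM R1881 stimulation for 16 hr at 37C and quantified MMTV-driven luciferase by luminescence.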

[20] = qHTS assay to identify small molecule phospholipidosis (PLD) inducers (AID 1259344; active = well fitted curve in the direction sought with a large enough effect; an effect the other way counts as inactive or inconclusive)
Method in brief: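 HepG2 cells on collagen I, attached 4 h at 37 C, were co-treated with compound and LipidTOX Red dye for 24 h at 37 C, then fixed with paraformaldehyde plus Hoechst 33342 and imaged by high-content microscopy for phospholipid accumulation.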
% is scaled to controls: 0 for no effect and ±100 for the full control effect.

CCCC(=O)OCc1ccccc1
inactive: Potency [1] | Potency [2] | Potency [3] | Potency [4] | Potency [5] | outcome [6] | Potency [7] | Potency [8] | Potency [9] | Potency [10] | Potency [11] | Potency [12] | Potency [13] | Potency [14] | Potency [15] | outcome [16] | Potency [17] | Potency [18]

NCCOCCOCCN
inactive: Potency [1] | Potency [2] | Potency [3] | Potency [4] | Potency [5] | outcome [6] | Potency [7] | Potency [8] | Potency [9] | Potency [10] | Potency [11] | Potency [12] | Potency [13] | Potency [19] | Potency [15] | outcome [16] | Potency [17] | Potency [18]

Cc1ccc(NC=O)c(C)c1
inactive: Potency [1] | Potency [2] | Potency [3] | Potency [4] | Potency [5] | outcome [6] | Potency [7] | Potency [8] | Potency [9] | Potency [10] | Potency [11] | Potency [12] | Potency [13] | Potency [14] | Potency [15] | outcome [16] | Potency [17] | Potency [18]

CCCOC(C)=O
inactive: Potency [1] | Potency [2] | Potency [3] | Potency [4] | Potency [5] | outcome [6] | Potency [7] | Potency [8] | Potency [9] | Potency [10] | Potency [11] | Potency [12] | Potency [13] | Potency [19] | Potency [14] | Potency [15] | outcome [16] | Potency [17] | Potency [18]

O=C1C=CCCC1
inactive: Potency [1] | Potency [2] | Potency [3] | Potency [4] | Potency [5] | outcome [6] | Potency [7] | Potency [8] | Potency [9] | Potency [10] | Potency [11] | Potency [12] | Potency [13] | Potency [14] | Potency [15] | outcome [16] | Potency [18]

O=C(O)c1ccc2c(c1)nc(C(=O)NC1CCN(C3CC3)CC1)n2Cc1cc(-c2ccc(Cl)s2)on1
inactive: activity change, negative = cytotoxicity [1] -5.93% [at 15.8 µM] | cytotoxicity increase [2] 1.64% [at 15.8 µM] | cytotoxicity [3] -4.38% [at 15.8 µM] | cytotoxicity increase [4] -6.61% [at 15.8 µM] | cytotoxicity increase [5] -5.24% [at 15.8 µM] | activity change, negative = cytotoxic [6] -5.36% [at 15.8 µM] | activity change, negative = cytotoxicity [7] 0.501% [at 15.8 µM] | activity change, negative = cytotoxicity [8] 8.44% [at 15.8 µM] | activity change [9] 0.74% [at 15.8 µM, active compounds read high] | activity change, negative = cytotoxicity [10] -12.8% [at 15.8 µM] | cytotoxicity increase [11] 1.82% [at 15.8 µM] | activity change, negative = cytotoxicity [12] 3.2% [at 19 µM] | viability change, negative = cytotoxic [13] 1.29% [at 19 µM] | activity change, negative = inhibition [15] -4.76% [at 19 µM] | activity change, negative = cytotoxicity [16] 0.77% [at 19 µM] | viability change, negative = cytotoxic [17] 1.29% [at 19 µM] | viability change, negative = cytotoxic [18] 0.451% [at 19 µM]

CCCCCCOC(=O)c1ccccc1
inactive: Potency [1] | Potency [2] | Potency [3] | Potency [4] | Potency [5] | outcome [6] | Potency [7] | Potency [8] | Potency [9] | Potency [10] | Potency [11] | Potency [12] | Potency [13] | Potency [14] | Potency [15] | outcome [16] | Potency [17] | Potency [18]

C=CCCC
inactive: Potency [1] | Potency [2] | Potency [3] | Potency [4] | Potency [5] | outcome [6] | Potency [7] | Potency [8] | Potency [9] | Potency [10] | Potency [11] | Potency [12] | Potency [13] | Potency [15] | outcome [16] | Potency [17] | Potency [18]

FC1(F)C(F)(F)C(F)(F)C2(F)C(F)(C1(F)F)C(F)(F)C(F)(F)C1(F)C(F)(F)C(F)(F)C(F)(F)C(F)(F)C12F (stereo not given)
inactive: Potency [1] | Potency [2] | Potency [3] | Potency [4] | Potency [5] | outcome [6] | Potency [7] | Potency [8] | Potency [9] | Potency [10] | Potency [11] | Potency [12] | Potency [13] | Potency [15] | outcome [16] | Potency [17] | Potency [18]

CCC1=C(C)CN(C(=O)NCCc2ccc(S(=O)(=O)NC(=O)NC3CCC(C)CC3)cc2)C1=O (stereo not given)
inactive: Potency [1] | Potency [2] | Potency [3] | Potency [4] | Potency [5] | outcome [6] | Potency [7] | Potency [8] | Potency [9] | Potency [10] | Potency [11] | Potency [12] | Potency [13] | Potency [19] | Potency [14] | Potency [20] | Potency [15] | Potency [17] | Potency [18]

CC(C)C/C=C(\C=O)c1ccccc1
inactive: Potency [1] | Potency [2] | Potency [3] | Potency [4] | Potency [5] | outcome [6] | Potency [7] | Potency [8] | Potency [9] | Potency [10] | Potency [11] | Potency [12] | Potency [13] | Potency [14] | Potency [15] | outcome [16]

CCC(C(=O)O)c1ccc(N2Cc3ccccc3C2=O)cc1 (stereo not given)
active: Potency [15] 2.66 µM
inactive: Potency [1] | Potency [2] | Potency [3] | Potency [4] | Potency [5] | outcome [6] | Potency [7] | Potency [9] | Potency [10] | Potency [11] | Potency [12] | Potency [13] | Potency [19] | Potency [14] | outcome [16] | Potency [17] | Potency [18]

CCN(CC)CC(=O)OCC(=O)[C@@]1(O)CC[C@H]2[C@@H]3CCC4=CC(=O)CC[C@]4(C)[C@H]3[C@@H](O)C[C@@]21C
inactive: Potency [2] | Potency [3] | Potency [4] | Potency [5] | outcome [6] | Potency [7] | Potency [9] | Potency [11] | Potency [12] | Potency [13] | Potency [19] | Potency [15] | outcome [16] | Potency [17] | Potency [18]
active: Potency [1] 1.9 µM | Potency [10] 1.07 µM

CCCCCCCCCCCCCCCCN
active: Potency [2] 16.9 µM | Potency [3] 21.3 µM | Potency [4] 23.9 µM | Potency [5] 19 µM | Potency [9] 19 µM | Potency [11] 21.3 µM
inactive: Potency [1] | outcome [6] | Potency [7] | Potency [10] | Potency [12] | Potency [13] | Potency [20] | Potency [15] | outcome [16] | Potency [18]

Reference: PubChem BioAssay (Tox21)
